Assay outcomes (PubChem BioAssay)
Hits are enriched below; roughly 11% of the tested compounds scored in any of these assays.
Luciferase inh: Photinus pyralis luciferase inhibition; P08659; purified P. pyralis luciferase, luminescence, biochemical; Potency, µM (highest dose often 115 µM), most hits filed as inhibitors; 2.5% of 76,000 active; AID 1347043; note: nearly all actives have a fitted effect of over 65% in size
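Purified P. pyralis luciferase (10nM final) in 50mM Tris acetate pH 7.5, 10mM Mg acetate, 0.01% Tween-20, 0.05% BSA with 10uM D-luciferin and 10uM ATP. Compounds titrated qHTS. Luminescence imaged on CCD.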
NIH3T3 tox: kills NIH 3T3 cells | NIH 3T3 viability, CellTiter-Glo ATP luminescence, 48-72 h | Potency, µM (doses to about 96.7 µM), hits mostly inhibitors | 4.3% of 94,000 active; note: nearly all actives have a fitted effect of over 55% in size
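First NIH 3T3 cells are plated at 400 cells/well; next compound is pinned in; then plates incubate 48 or 72 hr at 37 °C; finally CellTiter-Glo is added and luminescence read after 10 min.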
HEK cytotox: kills HEK 293 cells | HEK 293 viability, ATP luminescence (CellTiter-Glo), 48-72 h | Potency, µM (titrated, usually from 115 µM), hits mostly inhibitors | 6.6% of 94,000 active | AID 1345083; note: nearly all actives have a fitted effect of over 60% in size
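Pintool-delivered compounds were incubated with HEK 293 cells (250 cells/well) at 37 degree Celsius for 48 or 72 hr. ATP-dependent luminescence (CellTiter-Glo) then reported remaining viable cells.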
NPR1 antag: human Npr1 receptor antagonism; P16066; HEK293 hNpr1 GloSensor cGMP, ANP-stimulated luminescence; Potency, µM (highest dose often 46.3 µM), hits mostly inhibitors; 1.6% of 76,000 active; AID 1347048; calls by dose curve; note: nearly all actives have a fitted effect of over 60% in size
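Compound pre-incubated 30 min at room temperature on GloSensor-loaded HEK293 cells stably carrying hNpr1 and the pGS-40F cGMP biosensor. Stimulation uses hNppA at 0.1 nM final; luminescence is taken at baseline and 20 min post-agonist.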
Hits are given with their value; i = inactive; ? = inconclusive; nt = no result given. Unless noted, calls come from the whole dose curve; as a rule, active = well fitted curve in the direction sought with a large enough effect; inconclusive = small, poorly fitted or top-dose-only effect, or another doubt; inactive = no such curve, though single readings can be large; an effect the other way counts as inactive or inconclusive.

SMILES	Luciferase inh	NIH3T3 tox	HEK cytotox	NPR1 antag
Clc1ccc(Nc2cnc3ccc(-c4ccccc4)nn23)nc1	i	?	?	?
COC(=O)[C@@H]1Cc2nc[nH]c2CN1C(C)C	i	70.8µM	?	i
CCC1Oc2ccc(NC(=O)COC)cc2CN(Cc2ccc(Cl)cc2)C1=O (stereo not given)	i	?	?	i
CNC(=O)c1cc(C)nc2onc(C3CCCN3C(=O)COC)c12 (stereo not given)	nt	i	i	nt
CCOC(=O)N1CCC(c2noc3nc(C)cc(C(=O)NC)c23)C1 (stereo not given)	nt	i	i	nt
Cc1ccc(-c2nnc3ccc(NCCc4ccccc4)nn23)nc1	i	45µM	56µM	i
COc1cc(F)ccc1-c1nc(-c2c(C)noc2C)cc2c1cc(C)n2C	i	?	?	i
CSc1ccc(-c2cccc(C(=O)NCCNC(=O)N(C)C)c2)cc1	nt	?	25.1µM	nt
Cc1ccc2c(n1)OC(Cn1cccc1)CN(CCC1=CCCCC1)C2=O (stereo not given)	nt	?	89µM	nt
Cc1cc(N2CCN(Cc3nc(-c4cccc(Cl)c4)no3)CC2)cc(C)n1	i	22µM	40µM	i
CCCCn1c(=O)c(C(=O)NCc2cccc(Cl)c2)nc2cccnc21	nt	35.5µM	?	nt
CC(C)CCN1CCCC2(C1)C(=NC1CCCC1)NC(=O)N2c1cc(F)cc(F)c1 (stereo not given)	nt	32µM	?	nt
COCCNc1ccc2nnc(-c3ccc(C)cn3)n2n1	i	112µM	i	i
COCCNC(=O)c1ccc(OC2CCN(Cc3ncc[nH]3)CC2)c(Cl)c1	i	i	i	i
Fc1ccc(CN2Cc3[nH]cnc3C[C@H]2c2nc(-c3ccccc3)no2)cc1	45µM	79µM	100µM	i
COc1ccc(S(=O)(=O)N2CCC(n3cnnc3-c3ccccc3)CC2)cc1OC	nt	?	i	nt
O=C(c1cccs1)N1CCC(N2C(=O)[C@H]3CN(Cc4ccccc4)C[C@H]3C2=O)CC1	nt	i	?	nt
CC(C)CCN1CCC2(COc3ccccc3C(=O)N2)C1 (stereo not given)	i	100µM	?	i
Cc1ccc2nc(-c3ccc(F)cc3)c(CN3CCCC(C(N)=O)C3)cc2c1 (stereo not given)	?	?	?	i
CCCc1noc(-c2nc(-c3ccc4c(c3)OCO4)no2)n1	13µM	i	i	i
O=C(NC1CCN(c2cc(N3CCOCC3)cnn2)C1)C1CC1 (stereo not given)	nt	i	i	nt
CCC(C)NC(=O)C1CCN(Cc2ccccc2-c2ccccc2F)CC1 (stereo not given)	nt	?	i	nt
COc1ccc(-c2cccc(C(=O)N3CCOCC3)c2)nn1	nt	i	i	nt
COCCOc1cc(C)c2c(c1C)C[C@H]([C@H](C)C(=O)NC1CCCC1)CC2	i	?	?	i
O[C@H]1[C@H](NCc2ccc(-c3ccccc3)cc2)[C@H]2CO[C@H](O2)[C@@H]1Oc1ccccc1	i	112µM	89.1µM	i
SMILES	Luciferase inh	NIH3T3 tox	HEK cytotox	NPR1 antag
COc1cccc(CNC(=O)CNC(=O)c2cccc(-c3ccc(SC)cc3)c2)c1	nt	i	22.4µM	nt
CCCN(CC1CC1)C(=O)c1coc(COc2ccc3sc(C)nc3c2)n1	i	?	39.8µM	?
CCOC(=O)C1CCN(C(=O)c2ccc3oc(-c4ccnc(Cl)c4)nc3c2)CC1	nt	i	i	nt
Cc1ccc(CNC(=O)c2ccc3c(c2)CN(Cc2ccncc2F)CCO3)cc1	i	?	?	?
O=C(NCCc1ccc(F)cc1)C1CCN(Cc2ccccc2-c2ccccc2F)CC1	nt	35µM	28µM	nt
CC(C)=CCC1(CO)CCCN(Cc2[nH]c3ccc(F)cc3c2C)C1 (stereo not given)	i	22.4µM	20µM	i
CCOC(=O)c1cccc(NC(=O)c2ccc3c(c2)N(C)C2CCCCCN2C3=O)c1 (stereo not given)	?	?	32µM	i
O=C(NC1CCN(C(=O)c2ccc(-c3cncnc3)cc2)CC1)c1ccccc1Cl	nt	i	i	nt
Cc1ccc(C2Cn3nnc(C(=O)N4CCC(C(=O)Nc5ccc(F)c(F)c5)CC4)c3CO2)cc1 (stereo not given)	39.8µM	i	?	i
CCN1c2cc(C(=O)Nc3cccc(OC(F)(F)F)c3)ccc2C(=O)N2CCCCC21 (stereo not given)	i	?	25µM	i
